Each sequence was assayed against HBB (assay: pooled miR-30 sensor sort-seq; sequence = guide strand). Conditions: shRNA.
Further: reference of the scale not given here.

Sequence	sensor-assay potency score (higher = more potent)
AACTTCATCCACGTTCACCTTG	-0.552
ACCACCAACTTCATCCACGTTC	-1.74
TAGACCACCAGCAGCCTGCCCA	-0.865
TCTGATAGGCAGCCTGCACTGG	-0.723
TTTGCCAAAGTGATGGGCCAGC	-0.758
TTCTTTGCCAAAGTGATGGGCC	-0.0247
TCACTCAGTGTGGCAAAGGTGC	-1.09

Each sequence was assayed against HBD in the same assay as above. Conditions: shRNA.

Sequence	sensor-assay potency score (higher = more potent)
AATTCCTTGCCAAAGTTGCGGG	-0.612
ACTAAAGGCACCTAGCACCTTC	-0.765
TTCACTTTGCCCCACAGGGCAT	-0.844
TAGACCACCAGTAATCTGCCCA	-0.29
ATTCCTTGCCAAAGTTGCGGGC	-0.495
AGCCACACCAGCCACCACCTTC	-1.62
TCAGCTGAGAAAAAGTGCCCTT	-0.0837
ACCACCAACTGCATCCACGTTC	-1.79
ACACACACCAGCACATTGCCCA	-0.428
AACAGCATCAGGAGAGGACAGA	-1.5

What follows are sequences tested against HBM in the same assay as above. Conditions: shRNA.

Sequence	sensor-assay potency score (higher = more potent)
TTGTCCACGTGCTGCACCGCCG	-1.46
TGCGGGAAGTAGACCTTGGTGC	-0.583
TGCATTTGCACGGTGAACTCGT	0.113
TCCACGTGCTGCACCGCCGCGC	-1.37
TTTGCACGGTGAACTCGTCCTG	0.188
TTGGTGCTGGGGTACACCGTGA	-1.01
TTGCACGGTGAACTCGTCCTGC	0.462
TGAACTCGTCCTGCAGGTGGGA	-0.648
ATTAGCAGCGGAAAGTTGGCTG	0.235
TCAGGTCCCAGACCTGCGCGAT	-1.04
TGCACGGTGAACTCGTCCTGCA	-1.03
AACACTGGATTAGCAGCGGAAA	-1.52

The sequences below were run against HBQ1 in the same assay as above. Conditions: shRNA.

Sequence	sensor-assay potency score (higher = more potent)
ATAACGTGGCTCAGGAACTTGT	-1.13
TAGGTCGTCCAGGCGCTCCACG	-1.23
TGTCGTGTAGACGCCGACGTTG	-0.887
TGGGCTCTGACTTGTGAGGAGC	-1.65
TTCCAGGGCCTCTGTCGTGTAG	-1.54
AAGTAGGTCTTCGTGGCGGGGA	-0.359
TTGCTGCCCAGCTTCTTCCACA	-1.27
TGGGAGAAGTAGGTCTTCGTGG	-0.972
AGAAGTAGGTCTTCGTGGCGGG	-0.804
TTACCAGCAGGCAGTGGCCCAG	-1.7
